Rows were chosen to be rich in hits. Some 8.1% of all compounds tested hit in one or more screens of this group.
ELG1 DNA repair = inhibitors of ELG1-dependent DNA repair in HEK293T cells; HEK293T ELG1-luciferase reporter, luminescence, 16 h; DNA damage induced by 5-fluorouridine; Potency, µM (titrated, usually from 46.1 µM), without a hit: at the highest dose activity change, negative = inhibition, actives largely listed as inhibitors; 330,000 compounds, 2.3% hits; note: % is set by controls: 0 for no effect and ±100 for the full control effect; nearly all actives have a fitted effect of over 55% in size
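Quantitative HTS, concentration-response format. 2,000 cells/well co-treated with 5-fluorouridine and compound, 16 hr in 5% CO2 at 37 °C; ONE-Glo luminescence read after 30 min.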
KB-V1 cytotox = KB-V1 MDR subline cytotoxicity; KB-V1 MDR cells viability, CellTiter-Glo, 72 h; 400,000 compounds, 3.4% hits; AID 1347076; Potency, µM (top dose mostly 46.1 µM), actives largely listed as cytotoxic; note: % is set by controls: 0 for no effect and ±100 for the full control effect; nearly all actives have a fitted effect of over 60% in size
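KB-V1 MDR subline cells in DMEM (phenol-red free, 10% FBS) exposed to compounds in qHTS concentration series for 72 h at 37 degrees C. Viability read by CellTiter-Glo luminescence; concentration-effect curves fitted after normalization and correction.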
KB-3-1 tox = KB-3-1 parental cell cytotoxicity; KB-3-1 viability, CellTiter-Glo ATP luminescence, 72 h; Potency, µM (series often up to 46.1 µM), hits mostly cytotoxic; 400,000 compounds, 1.4% hits; AID 1347075; note: % is set by controls: 0 for no effect and ±100 for the full control effect; nearly all actives have a fitted effect of over 60% in size
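Parental KB-3-1 adenocarcinoma cells in phenol-red-free DMEM with 10% FBS were pin-treated with compounds at several concentrations, incubated 72 h at 37 °C, and viability read by CellTiter-Glo luminescence; concentration-effect curves were fitted after normalization.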
SW480 rerep = inducers of DNA re-replication in SW480 colon cancer cells; SW480 DNA re-replication, Hoechst DNA content imaging, 48 h; Potency, µM (top dose mostly 46.1 µM), without a hit: at the highest dose re-replication activation, actives largely listed as activators; 340,000 compounds, 1.8% hits; note: % of control where 0% means no effect; nearly all actives have a fitted effect of over 55% in size
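Image-based DNA-content assay: after two days of treatment, nuclei were labelled with the DNA dye Hoechst and imaged, and hits were compounds raising the count of nuclei showing high fluorescence intensity.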
MCF10A rerep = DNA re-replication induction in MCF 10a cells | MCF 10A DNA re-replication, Hoechst nuclear intensity, 48 h | Potency, µM (highest dose often 46.1 µM), for the others: at the top dose activity, positive = re-replication, usual class: activators | 350,000 compounds, 2.9% hits | AID 624296; note: % of control where 0% means no effect; nearly all actives have a fitted effect of over 50% in size
Numbers without * were called inactive; i = inactive; u = inconclusive; x = no result given; [ ] = dose if it differs, or a comment. Calls come from the whole dose curve; as a rule, active = well fitted curve in the direction sought with a large enough effect; inconclusive = small, poorly fitted or top-dose-only effect, or another doubt; inactive = no such curve, though single readings can be large; an effect the other way counts as inactive or inconclusive. Potency is the fitted concentration of half-maximal effect.

SMILES	ELG1 DNA repair	KB-V1 cytotox	KB-3-1 tox	SW480 rerep	MCF10A rerep
NC(N)=N/N=C/c1ccc2cccc(OCc3ccccc3)c2n1	0%	i	16µM*	-2%[9.22 µM]	u
O=C(O)/C=C\C(=O)Nc1ccccc1C#Cc1ccc(Br)cc1	u	i	u	u	18µM*
Cn1c(-c2ccc3c(c2)OCO3)cnc1N	21%	u	i	-1%	u
Cc1cc(SCn2nnc3ccccc3c2=O)nc2ccccc12	u	16µM*	i	0%	25%
CCc1ccccc1NNC(=O)c1cc(C)on1	3%	i	i	-3%	u
O=C(NC(Nc1nc2ccc([N+](=O)[O-])cc2s1)(C(F)(F)F)C(F)(F)F)c1cccnc1	u	u	12µM*	12%	28%
CCOC(=O)c1cnc2c(ccc3ccccc32)c1Nc1ccc(OC)c(OC)c1	x	u	7.3µM*	x	x
O=C(Cc1ccccc1)N1CCc2ccccc21	u	u	i	-5%	7%
Cc1noc(/C=C/c2cccnc2)c1[N+](=O)[O-]	u	i	21µM*	u	u
CCC(C)NCCCOc1ccc(C)cc1OC (configuration not stated)	7%	i	i	-3%	u
c1ccc(CN2CCN(c3nc(-c4ccccc4)nc4ccccc34)CC2)cc1	u	i	i	u	u
COc1ccc(C2CC(=O)N(C)c3ccccc3S2)cc1OC (configuration not stated)	u	u	i	-1%	u
COc1ccc(NS(=O)(=O)c2ccc(NC(=O)c3ccc(CN4CCOCC4)cc3)cc2)cc1	-9%	i	u	u	u
CNC(=O)c1c(O)c2cccc3c2n(c1=O)CCC3	u	u	u	13%	u
O=[N+]([O-])c1ccc(Sc2ncccn2)c([N+](=O)[O-])c1	u	i	i	u	18µM*
Nc1c(C(=O)NCCN2CCOCC2)c2nc3ccccc3nc2n1CCc1ccccc1	u	23µM*	i	16µM*	1.8µM*
CCOC(=O)C1=C(N)Oc2ccc3ccccc3c2C1c1cccnc1 (configuration not stated)	-10%	11µM*	u	-1%[9.22 µM]	u
COc1ccc(/C=N/OCC(=O)N2CC3(C)CC2CC(C)(C)C3)cc1OC (configuration not stated)	-15%	16µM*	i	-5%	-2%
CC(=O)NC(c1ccco1)c1cc(F)c2cccnc2c1O (configuration not stated)	u	i	u	7%[9.22 µM]	u
O=C(CN1CCN(Cc2ccccc2F)CC1)Nc1ccccc1Cl	10µM*	i	i	-16%	0%
CCOc1ccc(NC(=O)CN(C)C(=O)c2cn(-c3ccc(F)cc3)nc2-c2cccc(OC)c2)cc1OCC	9.2µM*	u	i	1%	u
CC(C)CCNC(=S)Nc1ccc(Br)cc1	u	18µM*	u	33%	u
NC(=S)N/N=C/c1ccccc1OCc1cccc(Cl)c1	-17%	i	18µM*	u	u
Cc1ccc(Nc2nc(N)nc(CSC(=S)N3CCN(c4ccccc4)CC3)n2)cc1	u	16µM*	i	2%	6%
O=C(OCC(=O)N1CCN(C(=O)c2ccco2)CC1)c1cc(-c2ccco2)nc2ccccc12	u	u	i	-6%	5%
SMILES	ELG1 DNA repair	KB-V1 cytotox	KB-3-1 tox	SW480 rerep	MCF10A rerep
C=CCNCC(=O)Nc1sc2c(c1C(=O)Nc1ccc(OC)cc1OC)CCC2	21µM*	u	i	6%	-3%
O=C(CSc1nnc(CNC(=O)c2cccs2)o1)Nc1ccccc1	4%	i	i	1%	-4%
COc1ccc(/C=C/C(=O)c2cc3cccc(OC)c3oc2=O)cc1	0%	i	u	u	u
Cc1ccc(C)c(NC(c2ccccc2)c2nnc(-c3ccccc3F)o2)c1 (configuration not stated)	x	i	i	x	x
C=C(C)Cn1c(=O)c2c(nc3n2CCCN3CCc2ccccc2)n(C)c1=O	16µM*	u	i	-14%	4%
Cc1ccc(NC(=O)N2CCN(Cc3ccc4c(c3)OCO4)CC2)cc1	-12%	21µM*	i	-1%	0%
O=C(Nc1nccs1)c1cc(N2CCOCC2)nc2ccccc12	18µM*	i	i	1%	9%
CCOc1c(Cl)cc(C(=O)Nc2ccccc2-c2ccccc2)cc1Cl	22%	21µM*	u	-140%	-7%
O=C(NCCc1ccc(Cl)cc1)c1ccc(CS(=O)(=O)Cc2ccc(F)cc2)o1	x	i	i	x	x
CCc1ccc(-n2c3nc(=O)[nH]c(=O)c-3cc3c(C)nn(-c4ccccc4)c32)cc1	x	i	i	x	x
CC(C)CC(=O)/C(=C/c1ccc(N(C)C)cc1)n1cncn1	7%	i	i	-1%	-1%
Cc1ccccc1OCC(=O)N1CCCc2ccccc21	u	i	i	-2%	1%
O=C(CCc1nc2ccccc2[nH]1)N1CCN(C(=O)c2ccco2)CC1	-4%	u	i	-1%	0%
Cc1ccc(CN2[C@@H](c3ccccc3)COCCS2(=O)=O)cc1	4%	u	u	-9%	14%
O=C(O)c1cccc(C(=O)Nc2cccc(NC(=O)C3CCCO3)c2)c1 (configuration not stated)	u	i	i	u	u
Cc1ccc(NC(=O)CN(C)CC(=O)Nc2sc3c(c2C(N)=O)CCC3)cc1	u	i	i	0%	6%
CC1CN(S(=O)(=O)c2cc(C(=O)N(C)Cc3cccs3)ccc2Cl)CC(C)O1 (configuration not stated)	-29%	10µM*	i	-3%	11%
Cc1cccc(CC2S/C(=N/c3ccccn3)NC2=O)c1 (configuration not stated)	-16%	i	i	-3%	u
O=C(Nc1ccccc1)c1cccc(S(=O)(=O)N2CCCCC2)c1	3%	i	i	-16%	1%
C=C(c1ccc2ccccc2n1)c1cccs1	x	i	12µM*	x	x
CC(NS(=O)(=O)c1ccc(Br)cc1)C(=O)NC1CCCCCC1 (configuration not stated)	-1%	x	x	3%	2%
